According to PubChem BioAssay (NCATS):
Inconclusive results are not listed. Values without a mark were called inactive. The source made the active and inactive calls. Calls come from the whole dose curve; as a rule, active = well fitted inhibition curve with a large enough effect; inconclusive = small, poorly fitted or top-dose-only effect; inactive = flat fitted curve, though single readings scatter.

Test system: TAB113
Experiment: qHTS profiling for inhibitors of Plasmodium falciparum proliferation (AID 504749); note: nearly all actives have a fitted effect of over 60% in size;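 for activity, negative = inhibition: 0% = DMSO vehicle and full inhibition = artemisinin control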
Conditions: P. falciparum in erythrocytes, SYBR Green DNA, 72 h; series mostly up to 28.7 µM; activity, negative = inhibition: at the top concentration
Method in brief: (§1)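 Quantitative HTS: compounds pinned into medium, infected erythrocytes added (0.3% parasitemia, 2.5% hematocrit), 72 h culture at 37 C under 5% CO2. Saponin/Triton lysis with SYBR Green I, overnight RT, then fluorescence read.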
Potency is the fitted concentration of half-maximal effect.

Row | SMILES | activity, negative = inhibition | Potency
1 | CCCCCCCCCCCCCCC[C@H](O)[C@H](N)CO | 10% | 
2 | CN1C2CCC1CC(OC(c1ccccc1)c1ccccc1)C2 (stereo unspecified) | -25.9% | 
3 | c1ccc(C2CN3CCSC3=N2)cc1 (stereo unspecified) |  | 11.2 µM (active)
4 | CC(O)C(O)[C@H]1CNc2nc(N)[nH]c(=O)c2N1 (stereo partly specified) | 9.63% | 
5 | CC(C)NC[C@H](O)COc1ccc(CC(N)=O)cc1 | 3.04% | 
6 | CCCCCCCCCCCCCCCCCCOC[C@H](COP(=O)([O-])OCC[N+](C)(C)C)OC | 2.91% | 

Test system: TAB165
Experiment: as above
Conditions: P. falciparum in erythrocytes, SYBR Green DNA, 72 h; series mostly up to 28.7 µM; activity, negative = inhibition: at the top concentration
Method in brief: as §1

Row | SMILES | activity, negative = inhibition | Potency
7 | CCCCCCCCCCCCCCC[C@H](O)[C@H](N)CO | 2.5% | 
8 | c1ccc(C2CN3CCSC3=N2)cc1 (stereo unspecified) |  | 5.01 µM (active)
9 | CC(O)C(O)[C@H]1CNc2nc(N)[nH]c(=O)c2N1 (stereo partly specified) | 5.3% | 
10 | CC(C)NC[C@H](O)COc1ccc(CC(N)=O)cc1 | 10.1% | 
11 | CCCCCCCCCCCCCCCCCCOC[C@H](COP(=O)([O-])OCC[N+](C)(C)C)OC | 11.2% | 
